Results on 40 compounds are retold here after PubChem BioAssay (NCATS).

Inconclusive results are not listed. A number with no mark means an inactive call. Active and inactive are the calls of the source. The call rests on the fitted dose curve; in most records, active means well fitted inhibition curve with a large enough effect; inconclusive means small, poorly fitted or top-dose-only effect; inactive means flat fitted curve, though single readings scatter.
On the % scale 0 is the no-effect control and ±100 the full control effect; potency means the concentration at half of the fitted maximal effect.

The test relates to NIH3T3. The test can be described thus: Cytotoxic Profiling of Annotated Libraries Using Quantitative High-Throughput Screening (AID 1296008). Further: nearly all actives have a fitted effect of over 60% in size. The settings on record: Five cell lines viability, CellTiter-Glo ATP luminescence, 48-72 h; max response: active compounds read low. The essentials: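 Cells exposed to compounds for 48 or 72 hr at 37 degrees Celsius. Viability read as ATP-coupled luminescence with CellTiter-Glo after 10 min at room temperature.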
In general terms: In ATP-based viability assays light output follows the ATP content of the culture.
For the compound `C=C(COC(=O)C(O)C(O)CN)C12OC1C1(C)C(=CC2=O)C(O)C(O)CC1C` (stereo not given), the outcome was inactive. On to `COc1cc(-c2nc(N[C@H](CO)Cc3ccccc3)ccc2C(=O)NCCOc2ccccc2)cc(OC)c1OC`, for which the max response is -3.25%.

Consider `Cc1cccc(-c2[nH]ncc2-c2ccc(F)c(-c3cnn(CCO)c3)c2)n1`, for which the max response was -23.9%.

With `CC1(C)CC[C@]2(C(=O)O)CC[C@]3(C)C(=CCC4[C@@]5(C)C[C@@H](O)[C@H](O)C(CO)(CO)C5CC[C@]43C)C2[C@@H]1O` (stereo not given in full), the max response was -1.94%. On the same count and under the same terms, the same measure for `O=C(NC1CCC1)c1ccc(C#Cc2cccc(F)c2)nc1`: -25.1%; for `Nc1nc2c(cnn2CCCc2ccc(O)cc2)c2nc(-c3ccco3)nn12`: 3.84%. `CC(=O)O[C@@H]1C[C@]2(C)[C@@]3(CCC4[C@@]5(C)CC[C@H](O[C@@H]6O[C@H](C(=O)O)[C@@H](O)[C@H](OC7OC(CO)C(O)C(O)[C@H]7O[C@@H]7O[C@@H](C)[C@H](O)[C@@H](O)[C@H]7O[C@@H]7OC[C@](O)(CO)[C@H]7O)[C@H]6OC6OC(CO)C(O)C(O)C6O)C(C)(C)C5CC[C@]42C)OC[C@@]12CCC(C)(C)CC23` (stereo not given in full): the max response was 0.621%. Still for that read-out and setting: with `CC(C)(CNC(=O)c1cccc(-c2noc(C(F)(F)F)n2)c1)c1coc(-c2ccccc2)n1` the figure was 4.1%; with `O=C1COc2nccc(-c3ccccc3F)c2CN1Cc1cc(C(F)(F)F)cc(C(F)(F)F)c1`, -11.4%; with `O=C(NC[C@H](O)CN1CCc2ccccc2C1)c1ccnc(NC2CCC2)c1`, -20.6%. As for `O=C(O)c1cccc(-c2ccc(-c3cn(C(=O)N4CCCCC4Cc4ccccc4)nn3)cc2)c1` (stereo not given), the max response was -1.06%. On the same count and under the same terms, the same measure for `CC(=O)[C@H]1CC[C@H]2[C@@H]3CC=C4C[C@@H](OS(=O)(=O)O)CC[C@]4(C)[C@H]3CC[C@]12C`: -4.15%. With `O=C(NCC1(N2CCN(c3ccccc3)CC2)CCOCC1)c1cccnc1Sc1ccccc1`, the outcome was inactive. `C[C@@H]1C[C@H](C)CN(CCC(=O)Nc2ccc(Br)cc2)C1`: the max response was -17.9%. Turning to `C[C@@H]1C[C@H]2O[C@@]3(O[C@@H]2C(C)(C)O)C(O)[C@@]2(C)C4CCC5C(C)(C)[C@@H](O[C@H]6OC[C@H](O)[C@@H](O)[C@@H]6O)CC[C@@]56C[C@@]46CC[C@]2(C)C13` (stereo not given in full), the max response is -0.0399%. With `COc1ccc(N2CCN(C(=O)c3cc4c(s3)-c3ccccc3S(=O)(=O)C4)CC2)cc1`, the max response is -22%. As to `CCOc1ccc(Cc2nc(-c3c(C)nc4ccccn34)cs2)cc1`, the Potency was 0.0461 µM (active).

Take `CCC[C@H](N[C@H]1CCc2cc(F)cc(F)c2C1)C(=O)Nc1cn(C(C)(C)CNCC(C)(C)C)cn1`: the max response is -10.9%. In the case of `CCC(C)C(=O)O[C@H]1[C@@H](OC(=O)c2ccoc2)C[C@](C)(O)[C@]23OC(C)(C)[C@H](C[C@H](OC(=O)c4ccoc4)[C@]12COC(C)=O)[C@H]3OC(C)=O` (stereo not given in full), the compound was called inactive. Regarding `COC1CC(=O)C23C(=O)NC(CC(C)C)C2C(C)C(C)=CC3/C=C(\C)CCCC1O` (stereo not given), the max response was -14.9%. Consider `COc1c2c(nc3occc13)C(CC=C(C)C)(OC)C(O)CC2` (stereo not given), for which the max response was -1.61%. On to `O=c1[nH]cnc2c([C@@H]3N[C@H](CO)[C@@H](O)[C@H]3O)c[nH]c12`, for which the compound was classed as inactive.

In the case of `O=C(COc1ccc(C(=O)c2ccccc2)cc1)NC1CCN(Cc2ccccc2)CC1`, the max response was -2.94%. In the case of `CC1OC(OC2C(O)COC(O[C@@H]3[C@@H](O)[C@@H](O)[C@H](OC4C(OC(=O)[C@]56CCC(C)(C)CC5C5=CCC7[C@@]8(C)C[C@H](O)[C@H](OC9OC(CO)C(O)C(O)C9O)[C@@](C)(CO)C8[C@H](O)C[C@@]7(C)[C@]5(C)CC6)OCC(O)C4O)O[C@H]3C)C2O)C(O)C(O)C1O` (stereo not given in full), the max response was 2.11%. On to `COc1cc(N(C)CCN(C)C)c(N)cc1Nc1nccc(-c2cn(C)c3ccccc23)n1`, for which the call was inactive. Still for that read-out and setting: the same measure for `C[C@@]12C(=O)N(c3ccc(C(=O)Nc4cccc5cccnc45)cc3)C(=O)[C@@H]1[C@@H]1C=C[C@H]2C1`: “inactive”.

With `Cc1ccc(N2CCN(CCC3NC(=O)c4ccccc43)CC2)cc1C` (stereo not given), the max response was 0.934%. Take `C=C1C(=O)OC[C@@H]1C/C=C(\C)CC1CC(C)C(=O)O1` (stereo not given in full): the max response was -3.27%.

For `N#Cc1ccc(COC[C@H]2O[C@@H](n3c(NCc4ccc(Cl)c(Cl)c4)nc4c(N)ncnc43)[C@H](O)[C@@H]2O)cc1`, the max response is -0.0303%. `Nc1nc2c(nc(Br)n2[C@@H]2O[C@@H]3COP(=O)(O)O[C@H]3[C@H]2O)c(=O)[nH]1`: the compound was classed as inactive.

Regarding `COc1ccc(C2Oc3c(OC)cc(CCCO)cc3C2COC2OC(CO)C(O)C(O)C2O)cc1OC` (stereo not given), the max response is -1.06%.

For `COc1cc(CCc2cc(NC(=O)c3ccc(N4CC(C)NC(C)C4)cc3)n[nH]2)cc(OC)c1` (stereo not given), the Potency was 14.6 µM (active).

As to `CC(C)(Cc1ccccc1)NCC(O)c1ccc(O)c(NS(C)(=O)=O)c1` (stereo not given), the max response is 0.817%. As for `CC1=CC2/C=C(\C)CCC(O)C(=O)C(O)CC(=O)C23C(=O)NC(CC(C)C)C3C1C` (stereo not given), the max response is -27%.

For `O=C(N[C@H]1CCN(C(=O)c2cc(C(F)(F)F)cc(C(F)(F)F)c2)[C@H](Cc2ccc(Cl)cc2)C1)c1ccnc2ccccc12`, the result was inactive. Consider `C/C(=C/CO)CCC1C(C)CCC2C(C)(C)CCCC12C` (stereo not given), for which the max response is 1.98%.

Turning to `CC[C@@H]1C[C@]1(NC(=O)[C@@H]1C[C@@H]2CN1C(=O)[C@H](C(C)(C)C)NC(=O)OCC(C)(C)CCCCc1cccc3c1CN(C3)C(=O)O2)C(=O)NS(=O)(=O)C1CC1`, the compound was called inactive. Consider `O=C(CSc1nc2ccccc2c(=O)n1-c1ccccc1)Nc1ccc2c(c1)CCC2`, for which the max response was -0.829%. With `CC(C)/C=C1\NC(=O)C(C(C)C)n2c1nc1ccccc1c2=O` (stereo not given), the max response is -0.19%. On the same count and under the same terms, the same measure for `Cc1cc(F)ccc1-c1nc(NCCN=C(N)NC#N)nc2c1ccc(=O)n2-c1c(F)cccc1F`: 4.3%.
